Publication PMC4336329 (PLoS ONE, 2015)
The campaign covered roughly 310,000 compounds. About 14,000 (4.5%) showed an effect of 50% or more. Effects have a minus sign here. The sample holds strong results, similar compounds and a random draw of the others, so the mix is not that of the screen.

These molecules were tested against human ether-à-go-go-related gene (hERG) potassium channel (human, UniProt Q12809) (assay: primary screen, population patch clamp on CHO cells stably expressing hERG; higher = less effect of the substance).
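Also: peak tail current of the secondary pulse compared with the same well before compound.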

human ether-à-go-go-related gene (hERG) potassium channel, sequence (Q12809 whole entry, looked up): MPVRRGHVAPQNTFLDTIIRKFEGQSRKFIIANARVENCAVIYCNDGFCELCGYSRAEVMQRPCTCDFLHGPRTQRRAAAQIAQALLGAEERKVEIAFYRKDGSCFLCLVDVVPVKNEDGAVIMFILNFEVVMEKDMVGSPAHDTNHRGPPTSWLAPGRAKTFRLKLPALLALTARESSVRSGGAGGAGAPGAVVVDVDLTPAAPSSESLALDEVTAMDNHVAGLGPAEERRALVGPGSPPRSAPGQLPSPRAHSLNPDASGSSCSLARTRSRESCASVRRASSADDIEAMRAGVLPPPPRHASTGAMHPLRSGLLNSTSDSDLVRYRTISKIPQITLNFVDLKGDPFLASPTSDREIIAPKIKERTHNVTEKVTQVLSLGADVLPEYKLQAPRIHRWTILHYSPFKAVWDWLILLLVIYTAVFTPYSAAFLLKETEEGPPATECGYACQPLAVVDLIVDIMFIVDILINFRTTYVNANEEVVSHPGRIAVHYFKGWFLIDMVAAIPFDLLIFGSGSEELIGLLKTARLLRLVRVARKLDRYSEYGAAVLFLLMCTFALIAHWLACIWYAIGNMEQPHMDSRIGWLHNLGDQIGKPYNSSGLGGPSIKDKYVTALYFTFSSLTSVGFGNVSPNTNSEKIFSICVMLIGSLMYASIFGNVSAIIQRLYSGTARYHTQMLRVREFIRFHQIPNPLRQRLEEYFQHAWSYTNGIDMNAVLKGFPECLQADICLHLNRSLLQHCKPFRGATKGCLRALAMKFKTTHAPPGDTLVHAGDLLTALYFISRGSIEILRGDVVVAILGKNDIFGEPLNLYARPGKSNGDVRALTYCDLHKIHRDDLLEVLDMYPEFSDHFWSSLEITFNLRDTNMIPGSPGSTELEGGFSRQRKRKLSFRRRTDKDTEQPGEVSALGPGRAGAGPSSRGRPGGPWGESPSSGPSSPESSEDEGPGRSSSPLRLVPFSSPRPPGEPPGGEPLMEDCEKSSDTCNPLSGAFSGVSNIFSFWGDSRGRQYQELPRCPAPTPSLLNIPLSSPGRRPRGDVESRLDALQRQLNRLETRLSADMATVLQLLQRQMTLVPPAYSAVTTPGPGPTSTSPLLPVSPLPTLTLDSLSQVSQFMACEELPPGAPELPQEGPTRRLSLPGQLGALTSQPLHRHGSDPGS

| SMILES | hERG current change (%, negative = inhibition) at 10uM |
| --- | --- |
| CSc1ccc(CN2CCCCCC2)cc1 | -35% |
| CN(CC(=O)Nc1ccc(Cl)cc1)Cc1cc(=O)n2ccsc2n1 | -33.3% |
| CNc1oc(C)nc1S(=O)(=O)c1ccc(C)cc1 | 10.6% |
| O=C(CCNS(=O)(=O)c1ccc(Br)cc1)NCc1ccc2c(c1)OCO2 | -3.3% |
| Cc1cc(F)ccc1S(=O)(=O)N1CCCCC1CCNC(=O)C(=O)NCc1ccccn1 (stereo not drawn) | -61.4% |
| COc1ccc(OCCN2C(=O)NC3(CCc4ccccc4C3)C2=O)cc1 (stereo not drawn) | -49.7% |
| COc1ccc(Nc2nc(N)nc(CSC(=S)N3CCN(C)CC3)n2)cc1 | -12.5% |
| CN1C(=O)/C(=C/c2ccc(OCc3ccc(C(=O)O)cc3)c(Cl)c2)NC1=S | 20.4% |
| O=C1CC(N2CCC(c3nc4ccccc4o3)CC2)C(=O)N1c1ccc(Cl)c(C(F)(F)F)c1 (stereo not drawn) | 6.87% |
| COC(=O)c1ccc(C(=O)N2CCCC(N3CCN(c4ccc(F)cc4)CC3)C2)nc1 (stereo not drawn) | -56.1% |
| O=C(CN1CCN(CCC(=O)Nc2ccccc2F)CC1)Nc1ccc(Cl)cc1 | -76.8% |
| CCCCc1nc(S(=O)(=O)c2ccc(Cl)cc2)c(N2CCOCC2)o1 | -69.6% |
| CC(C)NCC(O)COc1c(F)cc(Br)cc1F.Cl (stereo not drawn) | -4.33% |
| COc1cccc(NC(=O)Cc2csc(NC(=O)Nc3ccccc3OC)n2)c1 | 18.2% |
| COc1cc2c(cc1OC)C(c1ccccc1Cl)N(C)CC2 (stereo not drawn) | 1.73% |
| CCOC(=O)c1c(CNCCN(CC)CC)n(C)c2cc(Br)c(OC)cc12.Cl | -68.5% |
| CCC1=C([N+](=O)[O-])C(c2ccc3c(c2)OCO3)NC(=O)N1 (stereo not drawn) | 16% |
| C=C(Cl)CSC(=S)N(CC)CC | 12.1% |
| O=S(=O)(Cc1ccccc1)Nc1ccc(F)cc1 | 7.05% |
| O=C(O)c1cccc(NC(=O)C23CC4CC(C2)CC(n2cnc(Cl)n2)(C4)C3)c1 | 6.02% |
| Cc1ccc(-c2nn3c(C)nnc3c3ccccc23)cc1S(=O)(=O)NCCO | 11% |
| N#Cc1c(Nc2ccccc2)sc(C(=O)c2ccccc2)c1N | -7.02% |
| O=C(NC1CCCCC1)C(c1ccccn1)N(C(=O)c1csnn1)c1ccccc1 (stereo not drawn) | 1.6% |

| SMILES | hERG current change (%, negative = inhibition) at 10uM |
| --- | --- |
| Cc1cc(Cl)ccc1C1=CC(=O)C[C@H](c2ccc(F)cc2)C1 | 15.7% |
| O=C(CSc1ccc(Cl)cc1)NCc1ccncc1 | -14.2% |
| CC(C)c1ccc(OCC(=O)N(Cc2ccco2)C2CCS(=O)(=O)C2)cc1 (stereo not drawn) | -79.4% |
| COc1ccc(-c2csc(NC(=O)c3ccc(OCC(=O)N4CCOCC4)c(OC)c3)n2)cc1OC | -27.6% |
| Cc1ccc(C)c(CN2CCC(CNC(=O)CCc3nnc4ccc(N5CCCCC5)nn34)CC2)c1 | -30.3% |
| Clc1ccc(Cc2ccccc2)nn1 | 4.59% |
| COc1ccc(CNC(=O)Cn2cc([N+](=O)[O-])cn2)cc1 | 16.1% |
| CCn1c(COc2ccccc2OC)nnc1SCC#N | -3.43% |
| CNc1nc(-c2ccc3c(c2)CCN3C(=O)CC(C)(C)C)c(C)s1 | 38% |
| COc1cccc2c1OCC(CN1CCN(Cc3ccccc3)C(CCO)C1)=C2 (stereo not drawn) | -47.6% |
| O=C(COc1cc2oc(=O)c3c(c2cc1Cl)CCC3)Nc1cccnc1 | 6.03% |
| N#CC(C#N)=CN=c1ccn(Cc2ccc(Cl)cc2Cl)cc1 | 7.39% |
| Cc1ccnc2nc(C(=O)OCC(=O)Nc3ccc4c(c3)OC(F)(F)O4)nn12 | -49.1% |
| COc1ccc(CN2CC[C@H]3C=CC[C@@H](C(=O)N4CCOCC4)[C@H]3C2=O)cc1OC | 7.75% |
| COc1ccc(NC(=O)CSc2nnc(-c3ccoc3C)n2CCc2ccccc2)cc1 | -54.3% |
| O=C1CN(O)C=C2N=c3ccccc3=C2N1c1ccc([N+](=O)[O-])cc1 | -26.6% |
| O=C(NCCC1CCCCN1S(=O)(=O)c1cccs1)C(=O)Nc1ccc(F)cc1 (stereo not drawn) | -6.79% |
| O=C(COC(=O)c1ccccc1NC(=O)c1ccco1)Nc1ccc2c(c1)OC(F)(F)O2 | 12.2% |
| COc1ccc2oc(C(=O)N(C)Cc3ccc(OC(F)F)cc3)c(C)c2c1 | -53.8% |
| O=C(NCCCCC(NC(=O)c1ccc([N+](=O)[O-])cc1)C(=O)O)c1ccc([N+](=O)[O-])cc1 (stereo not drawn) | -44.7% |
| CCCCN(CCCNC(=O)C1CCN(S(=O)(=O)N2CCOCC2)CC1)c1ccccc1 | -48.8% |
| CCN(CC)CCOc1ccccc1OC.O=C(O)C(=O)O | -11% |
| Cl.N=c1sccn1CC(=O)Nc1cc(Cl)ccc1[N+](=O)[O-] | 2.64% |

| SMILES | hERG current change (%, negative = inhibition) at 10uM |
| --- | --- |
| COc1ccc(C2C(C#N)=C(N)N(N(C)C)C3=C2C(=O)CCC3)cc1 (stereo not drawn) | 9.88% |
| Cl.O=C(COc1ccc(Br)cc1CNCCc1ccccc1)NCc1ccccc1 | -61.1% |
| COc1cccc2cc(C(C)N(CCCN3CCOCC3)C(=O)Nc3ccccc3)oc12 (stereo not drawn) | -16.9% |
| Cc1ccccc1-n1ncc2c1CC(C)(C)CC2NC(=O)c1ccncc1 (stereo not drawn) | -47.4% |
| Cc1ccc(C(=O)NNC(=O)c2ccc(Br)s2)cc1S(=O)(=O)N1CCOCC1 | -26.2% |
| COc1ccccc1N1CCN(Cc2nc(N)nc(Nc3ccc(C)c(Cl)c3)n2)CC1 | -75.5% |
| O=C(NCCc1ccccc1)C1CCN(S(=O)(=O)N2CCC3(CC2)OCCO3)CC1 | -0.566% |
| Cc1cc(C)cc(OCC(=O)NC2CCCc3ccccc32)c1 (stereo not drawn) | -1.2% |
| Cc1n[nH]c(=S)n1-c1cccc(Cl)c1 | 19.7% |
| COc1cc(OC)cc(C(=O)N2CCN(C(=O)c3ccc(OC)c(OC)c3)CC2)c1 | -14% |
| N#Cc1ccc(C23CC4(C2)[C@H](CN(Cc2ccc(-c5ccccc5)cc2)[C@@H]4c2ccccc2)C3c2ccc(C(F)(F)F)cc2)cc1 (stereo partly drawn) | 6.84% |
| Cc1ccc(OCC(=O)N2CCN(C(=O)c3cccs3)CC2)cc1 | -34.8% |
| O=C(N1CCC(n2nc(-c3ccccc3)oc2=O)CC1)C1(c2ccccc2)CC1 | -17.5% |
| CN(C)P1(N(C)C)=Nc2c(c(N)nn2C)C(c2ccccc2)=N1 | -6.87% |
| Cc1cc(F)ccc1NCc1cc2c(cc1[N+](=O)[O-])OCO2.O=C(O)C(=O)O | 7.77% |
| O=C(O)C(Cc1ccccc1)n1cnnn1 (stereo not drawn) | 7.85% |
| O=c1c(Cc2ccc(Cl)cc2Cl)c(O)ccn1CC(F)(F)F | 12.7% |
| COCCCN(C(C)=O)c1nc(-c2ccc(OC)cc2)cs1 | -16.5% |
| COC(=O)c1nc(N)sc1-c1ccc(OC)cc1 | 10.3% |
| O=C(NC(=S)Nc1cccc(F)c1)c1cccc([N+](=O)[O-])c1 | 20.6% |
| COc1ccc(-c2csc(N(CCCN(C)C)C(=O)c3ccccc3C)n2)cc1.Cl | -75.1% |
| CCCn1c(N)c(C(=O)CN(C)CC(=O)Nc2ccccc2CC)c(=O)[nH]c1=O | -42% |
| O=C(Nc1cccc([N+](=O)[O-])c1)c1ccccc1 | 7.97% |

| SMILES | hERG current change (%, negative = inhibition) at 10uM |
| --- | --- |
| N#Cc1cc(Cl)c(NCC2CCCO2)cc1C#N (stereo not drawn) | 7.45% |
| O=C(Nc1ccc(N2CCN(C(=O)c3cccs3)CC2)cc1)c1ccc(Br)o1 | -75.8% |
| N#Cc1ccc(C(=O)CN2CCN(c3ccccc3)CC2)cc1 | -42.8% |
| COc1cccc(=O)c2c(C)n(-c3ccc(C(=O)O)cc3)c(C)c12 | 6.33% |
| COc1ccc(Br)cc1/C=N/NC(=O)CN1CCCCC1 | -4.99% |
| O=C(Nc1ccc(SC(F)F)cc1)C1CC(=O)N(Cc2ccccc2)C1 (stereo not drawn) | -48% |
| Cc1cccc(OCCCCn2c(CO)nc3ccccc32)c1 | -5.5% |
| Cc1ccc(CNC(=O)C2CCCN(c3nc4ccccc4o3)C2)cc1 (stereo not drawn) | -1.06% |
| COc1ccc2c(c1)c(CC(=O)O)c(C)n2C(=O)c1ccc(Cl)cc1 | 6.45% |
| COc1ccc(Cl)cc1NC(=O)C(C)N1CCN(C/C=C/c2ccccc2)CC1.O=C(O)C(=O)O (stereo not drawn) | -63.4% |
| Cc1nc2sc(C(c3cccs3)N3CCN(c4ccccc4)CC3)c(O)n2n1 (stereo not drawn) | -9.85% |
| CCOc1cc(C(=O)Nc2ccc(S(=O)(=O)Nc3cc(C)on3)cc2)cc(OCC)c1OCC | -0.904% |
| Cc1cccc(C(=O)N2N=C(c3ccc(NS(C)(=O)=O)cc3)CC2c2cccs2)c1 (stereo not drawn) | -8.44% |
| CCn1nc(C)c(CNC(=O)CC2C(=O)NCCN2CC(C)(C)C)c1C (stereo not drawn) | 9.14% |
| O=C(/C=C/c1ccccc1)Nc1ccc(NC(=O)c2cccs2)cc1 | 6.8% |
| COc1ccc(N2CCN(C(=O)COC(=O)Cc3c(F)cccc3Cl)CC2)cc1 | -79% |
| CCOC(=O)CSC1=N/C(=C\c2ccc(OC)c(OC)c2)C(=O)N1C | -69.7% |
| CN1C(C(=O)NCc2cccc(Br)c2)CC2Cn3c(nc4cc(Cl)c(Cl)cc43)C21 (stereo not drawn) | -75.8% |
| COc1ccc(CCNC(=O)CCCCC(=O)NCCc2ccc(OC)c(OC)c2)cc1OC | 4.7% |
| Cc1ccc(C)c(S(=O)(=O)Nc2ccc(C(=O)NCCc3ccccn3)cc2)c1 | 10.2% |
| COc1cccc(C(=O)C2CCCN(Cc3cn(CC(N)=O)c4ccccc34)C2)c1 (stereo not drawn) | -53% |
